From PubChem BioAssay (NCATS)
Activity calls are given as the source filed them. The call rests on the fitted dose curve; in most records, active means well fitted inhibition curve with a large enough effect; inconclusive means small, poorly fitted or top-dose-only effect; inactive means flat fitted curve, though single readings scatter.

biological target: DNA dC->dU-editing enzyme APOBEC-3G (Homo sapiens) (UniProt Q9HC16); test: qHTS for inhibitors of Vif-A3G interactions: Validation (AID 588379); conditions: Vif-A3G protein interaction assay; series mostly up to 46.1 µM
Description: The recent discovery and characterization of host restriction factors, which provide a potent defense to invading retroviruses, has provided new targets for antiviral drug development. APOBEC3G (A3G) and APOBEC3F (A3F) are potent cytidine deaminases that block HIV-1 replication; HIV-1 expresses the Vif protein, which counteracts A3G and A3F by binding to them and inducing their proteasomal degradation.
The Vif-A3G and Vif-A3F interactions provide two potential targets for development of small molecules which can interfere with the ability of Vif to degrade A3G or A3F. […] To identify inhibitors that can interfere with Vif mediated degradation of A3G and A3F, we have developed Hela cell lines that stably express A3G or A3F tagged with eYFP at the C-terminal end (A3G-eYFP or A3F-eYFP, respectively) and Vif. In the absence of an inhibitor, Vif induces degradation of A3G-eYFP and A3F-eYFP, and the cells are not fluorescent. In the presence of an inhibitor, it is expected that Vif will be unable to degrade A3G-eYFP and/or A3F-eYFP, resulting in an increase in yellow fluorescence. In this assays Vif A3G was screened against the Molecular Library Small Molecile Repository (MLSMR).
NIH Chemical Genomics Center [NCGC]
NIH Molecular Libraries Probe Centers Network [MLPCN]
Assay Submitter (PI): Vinay Pathak, National Cancer Institute
5 uL of 700 cells/well of A3G-YFP cells are dispensed into black, clear bottom plates. The plates are incubated overnight at 37 deg C. 23 nL of compounds are added by pintool. The plates are incubated overnight at 37 deg C and then read on the TTP Acumen (Ex 488/ Em 500-530).

Chain of DNA dC->dU-editing enzyme APOBEC-3G (Homo sapiens) (Q9HC16 whole entry, looked up): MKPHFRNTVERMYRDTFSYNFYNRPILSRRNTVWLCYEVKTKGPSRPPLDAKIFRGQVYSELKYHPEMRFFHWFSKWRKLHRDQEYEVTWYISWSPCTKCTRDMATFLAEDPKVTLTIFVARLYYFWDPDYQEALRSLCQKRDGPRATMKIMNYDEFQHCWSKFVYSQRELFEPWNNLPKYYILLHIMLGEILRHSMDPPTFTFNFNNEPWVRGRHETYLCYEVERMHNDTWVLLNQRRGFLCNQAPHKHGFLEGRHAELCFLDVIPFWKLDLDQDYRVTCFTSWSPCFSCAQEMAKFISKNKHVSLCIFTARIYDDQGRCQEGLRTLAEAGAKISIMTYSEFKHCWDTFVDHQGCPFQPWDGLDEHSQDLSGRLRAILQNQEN

Potency, inactive:
NS(=O)(=O)c1cccc2c1c([N+](=O)[O-])cc1[nH]c(=O)c(=O)[nH]c12, CC(C)C[C@H]1C(=O)N2CCC[C@@H]2[C@]2(O)O[C@](NC(=O)[C@@H]3C=C4c5cccc6[nH]c(Br)c(c56)C[C@H]4N(C)C3)(C(C)C)C(=O)N12, CCNCCCNCCCNCCCNCC, CCC(=O)N[C@@H]1CCc2cccc(OC)c2C1, CC1=C(\C=C/C(C)=C/C=C\C(C)=C\C(=O)O)C(C)(C)CCC1, N[C@H](CCC(=O)NCC(=O)O)C(=O)O, NC(=O)C[C@H](NC(=O)Cc1ccc(O)cc1O)C(=O)O, NCCCNCCCCN(CCCN)/[N+]([O-])=N/O, COc1cc2c(cc1OC)-c1cc3nc4ccccc4nc3n1C(C)(C)C2, CC#C[C@]1(O)CC[C@H]2[C@@H]3CCC4=CC(=O)CCC4=C3[C@H](c3ccc(N(C)C)cc3)C[C@@]21C, N[C@@H](CO)C(=O)O, c1cc2c(cc1C1CCCCC1)c1c3n2CCN[C@H]3CCC1, NC(N)=Nc1ccc(Cl)cc1, NCCCCCCNS(=O)(=O)c1ccc2c(Cl)cccc2c1, NC1(C(=O)O)CCC1, Cc1cc(C)cc(C(=O)N(C)[C@H](Cc2ccc(-c3ccccc3)cc2)C(=O)N[C@@H](Cc2c[nH]c3ccccc23)C(=O)O)c1, CC(C)(C)c1cc(O)c(C(C)(C)C)cc1O, O=[N+]([O-])c1ccc2cn[nH]c2c1, C[C@@H](CCc1ccc(O)cc1)NCCc1ccc(O)c(O)c1, NCCC(=O)O, C#CCCCCCCCCCCCCCCCC(=O)O, CC(N)=NCCC[C@H](N)C(=O)O, CCCn1c(=O)c2[nH]c(-c3ccccc3)nc2n(CCC)c1=O, COC(=O)C1=C(C)NC(C)=C([N+](=O)[O-])[C@@H]1c1ccccc1C(F)(F)F, COc1ccc2c(c1)c(CC(=O)N1CCOCC1)c(C)n2C(=O)c1ccc(Cl)cc1, C[N+]1(C)CCc2cc3c(cc2[C@@H]1[C@@H]1C(=O)Oc2c1ccc1c2OCO1)OCO3, CC[C@]1(O)C[C@@H]2CN(CCc3c([nH]c4ccccc34)[C@](C(=O)OC)(c3cc4c(cc3OC)N(C)[C@H]3[C@](O)(C(=O)OC)[C@@H](C(=O)OC)[C@@]5(CC)C=CCN6CC[C@@]43[C@@H]65)C2)C1, CC(=O)OCCNC(=O)c1cccnc1, CCN(Cc1ccncc1)C(=O)[C@@H](CO)c1ccccc1, CCCCCCN(CCCCCC)C(=O)Cc1c(-c2ccc(Cl)cc2)[nH]c2ccc(Cl)cc12, N[C@@H](C(=O)O)c1ccc(C(=O)O)cc1, COc1cc(OC)c2cc(-c3ccncc3)cnc2c1, O=C(Nc1cc(C(=O)Nc2ccc(S(=O)(=O)O)cc2S(=O)(=O)O)cc(C(=O)Nc2ccc(S(=O)(=O)O)cc2S(=O)(=O)O)c1)Nc1cc(C(=O)Nc2ccc(S(=O)(=O)O)cc2S(=O)(=O)O)cc(C(=O)Nc2ccc(S(=O)(=O)O)cc2S(=O)(=O)O)c1, O=C(O)CC/C=C\C[C@@H]1CO[C@H](c2ccccc2Cl)O[C@@H]1c1ccccc1O, Cc1c(C2CCN(CCc3ccccc3)CC2)noc1-c1ccc(Cl)cc1, COc1cc(-c2ccc(N=Nc3ccc4c(S(=O)(=O)O)cc(S(=O)(=O)O)c(N)c4c3O)c(OC)c2)ccc1N=Nc1ccc2c(S(=O)(=O)O)cc(S(=O)(=O)O)c(N)c2c1O, CCCCCCCCCCCCCCCC(=O)O[C@H](CC(=O)O)C[N+](C)(C)C, C=C[C@@]1(C)CC(=O)[C@@]2(O)[C@@]3(C)[C@@H](O)CCC(C)(C)[C@@H]3[C@H](O)[C@H](OC(C)=O)[C@@]2(C)O1, CC(C)NC[C@@H](O)COc1cccc2[nH]ccc12, CCOC(OCC)P(=O)(O)CCCNCc1ccc(Cl)c(Cl)c1
